“And” between values parts separate entries of the source, which are not always exact repeats. Equal entries are not always repeated. The campaign covered roughly 6,400 compounds. About 610 (9.5%) were called active. Rule as the data show it: active = activity change below about -70%; inconclusive = no clear call, values can overlap the other calls; inactive = above that. The full list was thinned out, with actives kept by preference. Where a structure was tested more than once in an assay, its records may differ in their call.
assay: Toxoplasma gondii ME49Luc growth in HeLa cells, luciferase, no IFN-y, primary screen (AID 1259421); details: T. gondii ME49Luc in HeLa, 72 h, stronger effect = lower value, concentration not given here

| Molecule | activity change, negative = inhibition |
| --- | --- |
| C=C1C(=O)[C@]23[C@H](O)[C@H]1CC[C@@H]2[C@@]12CO[C@]3(O)C[C@@H]1C(C)(C)CC[C@@H]2O | -77.5% (active) and 3.05% (inactive) |
| C=C1CCC2[C@](C)(CO)[C@H](O)CC[C@@]2(C)[C@@H]1C/C=C1/C(=O)OC[C@H]1O (some centres undefined) | 9.67% (inactive) |
| C[C@H]1O[C@@H](O[C@H]2[C@@H](O)C[C@H](O[C@H]3[C@@H](O)C[C@H](O[C@H]4CC[C@]5(C)C6CC[C@]7(C)[C@@H](C8=CC(=O)OC8)CC[C@]7(O)C6CC[C@@H]5C4)O[C@@H]3C)O[C@@H]2C)C[C@H](O)[C@@H]1O (some centres undefined) | -83.2% (active) and -93.3% (active) |
| O=C(O)CCC1CCC(c2cc(F)ccc2F)(S(=O)(=O)c2ccc(Cl)cc2)CC1 (centres undefined) | 7.06% (inactive) |
| CC(COc1ccccc1)NC(C)[C@H](O)c1ccc(O)cc1 (some centres undefined) | 7.25% (inactive) and 9.37% (inactive) |
| C#CC1(OCC(O)CN2CCN(c3ccccc3OC)CC2)CCCCC1 (centres undefined) | 9.69% (inactive) |
| CC[C@@H](C(=O)C(C)[C@@H](O)[C@H](C)CCc1ccc(C)c(O)c1C(=O)O)C1OC(CC)(C2CC[C@](O)(CC)[C@H](C)O2)C[C@@H]1C (some centres undefined) | -85.8% (active) |
| Ac-PHSCN-NH2 | 12.4% (inactive) |
| C=C1CC[C@H](O)C/C1=C/C=C1\CCC[C@]2(C)[C@@H]([C@H](C)CCCC(C)C)CC[C@@H]12 | -78.3% (active) |
| CNC(=O)c1c(-c2ccc(F)cc2)oc2cc(N(CCO)S(C)(=O)=O)c(C3CC3)cc12 | 4.4% (inactive) |
| CN(C)CCN1C(=O)c2cccc3cc(NC(N)=O)cc(c23)C1=O | 5.35% (inactive) |
| N[C@H](Cc1cc(I)c(Oc2ccc(O)c(I)c2)c(I)c1)C(=O)O | 2.18% (inactive) and -1.07% (inactive) |
| C=C1C(=O)CC2CC3OC3(C)CCC3OC3(C)C[C@H](OC(C)=O)C1C2(C)C (some centres undefined) | -76.2% (active) |
| CC12C=CCC1C1CCC3CC(=O)CCC3(C)C1CC2 (centres undefined) | 14.3% (inactive) |
| COc1cc2nc(N3CCN(C(=O)c4ccco4)CC3)nc(N)c2cc1OC | 0.803% (inactive) and 4.94% (inactive) |
| Nc1nc(Nc2ccc3c(c2)CC[C@@H](N2CCCC2)CC3)nn1-c1cc2c(nn1)-c1ccccc1CCC2 | -85.1% (active) |
| O[C@H](CNC[C@@H](O)[C@H]1CCc2cc(F)ccc2O1)[C@@H]1CCc2cc(F)ccc2O1 | 9.73% (inactive) |
| Cc1nc2ccc(CN(C)c3ccc(C(=O)N[C@@H](CCC(=O)O)C(=O)O)s3)cc2c(=O)[nH]1 | -4.51% (inactive) |
| CCOC(=O)c1ccc(OCCC2CCN(c3ccc(C)nn3)CC2)cc1 | 9.97% (inactive) |
| C=C1/C(=C/C=C2\CCC[C@]3(C)[C@@H]([C@H](C)/C=C/[C@@H](C)C(C)C)CC[C@@H]23)C[C@@H](O)C[C@@H]1O | -75% (active) |
| NC(COCc1ccccc1)C(=O)O (centres undefined) | 2.58% (inactive) |
| CC(=O)c1ccc(O)c(C(N)=O)c1 | 7.8% (inactive) |
| CCCC(=O)N1CCCN(c2nc(N)c3cc(OC)c(OC)cc3n2)CC1 | 13% (inactive) |

| Molecule | activity change, negative = inhibition |
| --- | --- |
| CC(C)(C)Sc1c(CC(C)(C)C(=O)O)n(Cc2ccc(Cl)cc2)c2ccc(OCc3ccc4ccccc4n3)cc12 | 12.6% (inactive) |
| C=CCc1cccc(/C=N/NC(=O)CN2CCN(Cc3ccccc3)CC2)c1O | -76.9% (active) and 6.28% (inactive) |
| CC/C=C\C/C=C\C/C=C\C/C=C\C/C=C\CCCC(=O)O | 2.92% (inactive) |
| Cc1cnc(Nc2ccc(OCCN3CCCC3)cc2)nc1Nc1cccc(S(=O)(=O)NC(C)(C)C)c1 | -95.9% (active) |
| Cc1cc(-c2ccc(N=Nc3ccc4c(S(=O)(=O)O)cc(S(=O)(=O)O)c(N)c4c3O)c(C)c2)ccc1N=Nc1ccc2c(S(=O)(=O)O)cc(S(=O)(=O)O)c(N)c2c1O | -45.6% (inactive) |
| COc1cc2ncnc(Nc3ccc(F)c(Cl)c3)c2cc1OCCCN1CCOCC1 | 15.9% (inactive) |
| NCCCC(N)(C(=O)O)C(F)F (centres undefined) | 7.14% (inactive) |
| C[C@H](NC(=O)/C(C#N)=C/c1ccc(O)c(O)c1)c1ccccc1 | 13.8% (inactive) and 32.8% (inactive) |
| C#C[C@]1(OC(C)=O)CCC2C3CCC4=C/C(=N/O)CCC4C3CC[C@@]21CC (some centres undefined) | -84.7% (active) |
| COP(=O)(OC)OC(c1ccc(Cl)cc1)P(=O)(OC)OC (centres undefined) | 5.14% (inactive) and 12.1% (inactive) |
| C=C1/C(=C\C=C2\CCC[C@]3(C)[C@@H]([C@H](C)CCCC(C)C)CC[C@@H]23)C[C@@H](O)C[C@@H]1O | -54.9% (inactive) |
| N#C/C(=C1/SCC(c2ccccc2Cl)S1)n1ccnc1 (centres undefined) | 12.5% (inactive) |
| O=C(O)c1ccc(N2C(=O)/C(=C/c3ccc(-c4ccc([N+](=O)[O-])cc4)o3)C=C2c2ccccc2)cc1 | 14.9% (inactive) |
| CC(C)(C)c1cnc(CSc2cnc(NC(=O)C3CCNCC3)s2)o1 | -71.7% (active) |
| N#C/C(=C/c1ccc(O)c(O)c1)C(N)=O | 7.91% (inactive) |
| O=C(CNC(=O)c1ccc(Cl)cc1)NO | 36.3% (inactive) |
| CC[C@@H](CO)Nc1nc(NCc2ccccc2)c2ncn(C(C)C)c2n1 | -3.07% (inactive) |
| CC(=O)Nc1ccccc1 | 7.35% (inactive) and 14.6% (inactive) |
| CN1CCN(c2cccc(Nc3nc4c(-c5ccc(S(C)(=O)=O)cc5)cccn4n3)c2)CC1 | -0.0052% (inactive) |
| Cc1ccc(/C=C2/CNC/C(=C\c3ccc(C)cc3)C2=O)cc1 | -85.7% (active) |
| CC(C)C[C@H](NC(=O)[C@H](Cc1ccccc1)NC(=O)c1cnccn1)B(O)O | -73.2% (active) and -72% (active) |
| CCN(CC)CCOCCOC(=O)C(CC)(CC)c1ccccc1 | 22.3% (inactive) |
| Nc1c2ccccc2nc2ccccc12 | -47.3% (inactive) and -70.8% (active) and 3.45% (inactive) |

| Molecule | activity change, negative = inhibition |
| --- | --- |
| NC(Cc1ccc(O)cc1)C(=O)O (centres undefined) | 3.44% (inactive) |
| NCC(=O)Nc1ccc(-n2nc(C(F)(F)F)cc2-c2ccc3c(ccc4ccccc43)c2)cc1 | -75.5% (active) |
| CC(CCC(=O)O)[C@H]1CCC2C3C(=O)C[C@@H]4CC(=O)CC[C@]4(C)C3CC(=O)[C@@]21C (some centres undefined) | 4.28% (inactive) and -3.38% (inactive) |
| O=C(O)c1cc(O)c2c(c1)C(=O)c1cccc(O)c1C2=O | 18.1% (inactive) |
| O=c1cc(N2CCOCC2)oc2c(-c3ccccc3)cccc12 | 13.4% (inactive) |
| Cc1ccnc(NC(=O)C(C)c2cccc(C(=O)c3ccccc3)c2)c1 (centres undefined) | 48.4% (inactive) |
| C=C[C@@H]1C[C@]1(NC(=O)[C@@H]1C[C@@H]2CN1C(=O)[C@H](C(C)(C)C)NC(=O)O[C@@H]1C[C@H]1CCCCCc1nc3ccc(OC)cc3nc1O2)C(=O)NS(=O)(=O)C1CC1 | 0.122% (inactive) |
| NC(=O)NCCCC(N)C(=O)O (centres undefined) | 15% (inactive) |
| CC12CCC3c4ccc(OC(=O)c5ccccc5)cc4CCC3C1CCC2O (centres undefined) | -15.9% (inactive) |
| C=CC(=O)Nc1cccc(OC)c1 | 7.29% (inactive) |
| CC(=O)O[C@@H]1C[C@H]2C(C)(C)C(=O)C=C[C@]2(C)[C@H]2CC[C@@]3(C)[C@H](c4ccoc4)OC(=O)[C@H]4O[C@]43[C@@]21C | 26.1% (inactive) |
| Cn1[nH]c(=O)c(=O)[nH]c1=S | 14.6% (inactive) |
| N[C@@H]1CCN(O)C1=O | 15% (inactive) |
| Nc1nc2c(ncn2CCC(CO)CO)c(=O)[nH]1 | 11.1% (inactive) |
| CO/N=C(\C(=O)N[C@@H]1C(=O)N2C(C(=O)O)=C(C[n+]3ccn4ncccc43)CS[C@H]12)c1nsc(N)n1 | 12% (inactive) |
| Nc1c(Br)cc(Br)cc1CNC1CCC(O)CC1 (centres undefined) | 2.89% (inactive) and 3.02% (inactive) |
| O=C(O)CCC/C=C\C[C@@H]1[C@@H](/C=C/[C@@H](O)COc2cccc(Cl)c2)[C@H](O)C[C@@H]1O | 11.1% (inactive) and 5.18% (inactive) and 11% (inactive) |
| Clc1ccc(CO/N=C(\Cn2ccnc2)c2ccc(Cl)cc2Cl)c(Cl)c1 | -81.5% (active) and 40% (inactive) |
| COc1ccc2oc3ccccc3c(=O)c2c1 | 118% (inactive) |
| C[C@H](CCC(=O)NCC(=O)O)[C@H]1CCC2C3C(C[C@H](O)[C@@]21C)[C@@]1(C)CC[C@@H](O)CC1C[C@H]3O (some centres undefined) | 3.03% (inactive) |
| COC(=O)C1=C(C)NC(C)=C(C(=O)O[C@@H]2CCCN(Cc3ccccc3)C2)[C@@H]1c1cccc([N+](=O)[O-])c1 | 23.7% (inactive) |
| C#C[C@]1(OC(C)=O)CC[C@H]2[C@@H]3CCC4=C[C@@H](OC(C)=O)CC[C@@H]4[C@H]3CC[C@@]21C | -38.3% (inactive) and 1.4% (inactive) |
| COc1cc2c(cc1OC(C)C)[C@H](c1ccc(Cl)cc1)N(c1ccc(N(C)CC3CCC(N4CCN(C)C(=O)C4)CC3)cc1)C(=O)C2 (some centres undefined) | -56.4% (inactive) |

Reference: PubChem BioAssay AID1259421 (Broad Institute, 2018)
